# Results published in PubChem BioAssay (EPA / NIEHS).
# Calls of active or inactive are those of the source. How the source made its calls: active means hit-call score of the fitted dose curve at least 0.9, where 1 is the maximum; inactive means score below 0.9.
# Read-out: Potassium channel subfamily K member 1 (KCNK1), KCNK1 (gene 3775)
# Assay: LTEA_HepaRG_KCNK1: Life Technologies and Expression Analysis (LTEA) Assay for Potassium channel subfamily K member 1 (KCNK1) using HepaRG (AID 2283511)
# Conditions: mRNA level, 48 h; actives raise or lower the signal
# Method: LTEA_HepaRG is a cell based, multiplexed-readout assay that uses HepaRG, a human liver cell line, with measurements taken at 48 hours after chemical dosing on a 96-well plate.LTEA_HepaRG_KCNK1 is one of 102 assay component(s) measured in the LTEA HepaRG cell culture assay. It is a marker of Hyperplasia.Data from the assay component LTEA_HepaRG_KCNK1 was analyzed into 1 endpoint. This assay endpoint, LTEA_HepaRG_KCNK1, was analyzed with bidirectional fitting relative to DMSO as the negative control and baseline of activity. Using a type of inducible reporter, measures of mRNA induction for gain or loss-of-signal activity can be used to understand regulation of transcription factor activity. To generalize the intended target to other relatable targets, this assay endpoint is annotated to the ion channel intended target family, where the subfamily is potassium channel.
# A total of 1060 chemcials from the ToxCast library were tested in eight-point concentration-response experiments. Cell culture and cytotoxicity assays were conducted at Thermo Fisher Scientific's Custom Services facility (Madison, WI). A single lot of human HepaRG cells (Thermo Fisher Scientific, Frederick, MD) was used for the cell culture experiments. 96-well format collagen type I coated plates of human HepaRG cells were prepared using established methods. Briefly, cryopreserved HepaRG cells were thawed, plated at a density of approximately 100,000 cells/well in HepaRG Thaw, Plate, and General Purpose media (HPRG770, Thermo Fisher Scientific), and incubated for 48 hours. 0.5% DMSO was selected as vehicle control to balance the requisite need of DMSO in HepaRG cultures to maintain differentiation (for example, baseline metabolism, proportions of hepatocytes vs. cholangiocytes), while enabling further hepatic receptor pathway activation (for example, PXR and CAR) in response to chemical exposure. 48 hours after plating, the culture medium was replaced with HepaRG Serum-Free Incudtion Media. Cells were exposed to each test chemical in duplicate and maintained in CO2 incubators for another 48 hours. Chemical plates were thawed to room temperature and 200x concentrations of treatment groups were prepared. 8-point conentration-reponse curves were made with the highest exposure at 100 uM, followed by half-log dilutions, all in 0.5% DMSO. Each test plate contained variouse controls, induction positive controls (1mM phenobarbital), cytotoxicity positive controls ([…] aflatoxin B1), vehicle controls (0.5% DMSO), and total lysis controls (0.5% DMSO). Cell morphology images were taken using an Essen IncuCyte FLR automated microscope, with six 96-well plates imaged in about 24 minutes. Images were captured and exported and JPEG files. Spent culture media was transfered to black-well plates for the LDH assay, and remaining media was sorted at -80 C for later use. Cells were treated with RLT buffer and frozen until shipped for gene expression analysis. Total RNA was isolated from the cell suspension in 75 uL of Buffer RLT (Qiagen, Germantown, MD 20874) by Quintiles/Expression Analysis (Durham, NC) using a custom isolation procedure. Total RNA from each plate well was transferred to a preamplification plate. Fluidigm's 96.96 Dynamic ArrayTM (Fluidigm, Amsterdam, the Netherlands) technology was used for gene expression analyses by quantitative reverse transcription polymerase chain reaction (qRT-PCR, performed by Quintiles/Expression Analysis, Durham, NC)89. Standard TaqManTM Assays (Applied Biosystems/ThermoFisher Scientific, Foster City, CA) were used to assess the expression of 93 genes selected based on their selectivity and sensitivity to important hepatic receptors known to be modulated by environmental chemicals; importance in human hepatocyte functionality; and hepatotoxicity. […]
SMILES,outcome,AC50
CO[C@@H]1[C@H](OC(=O)NC(=O)CCl)CC[C@]2(CO2)[C@H]1[C@@]1(C)O[C@@H]1CC=C(C)C,inactive,–
O=Cc1ccco1,inactive,–
CC(C)N(Cc1ccccc1)C(=O)C(C)(C)C,inactive,–
O=C(O)C1C2CCC(O2)C1C(=O)O (stereo not given),inactive,–
CCN(CC)N=O,inactive,–
Cc1ccc([N+](=O)[O-])cc1,inactive,–
N#CC(Br)(Br)C(N)=O,inactive,–
CCCCCCCCn1sccc1=O,inactive,–
Clc1ccccc1Cl,inactive,–
CC(C)(C)C(O)(CCc1ccc(Cl)cc1)Cn1cncn1 (stereo not given),inactive,–
OCCCl,inactive,–
Cc1ccc(N=C=O)cc1N=C=O,inactive,–
CCC12COCN1COC2,inactive,–
CN(C)c1ccc(C(=O)c2ccc(N(C)C)cc2)cc1,inactive,–
COc1cc(C=O)cc2c1[C@H](COC(N)=O)[C@]1(OC(C)=O)ON2C[C@H]2[C@@H]1N2C(C)=O,inactive,–
O=[N+]([O-])c1ccc(Oc2ccc(Cl)cc2Cl)cc1,inactive,–
[Cl-].[Cl-].[Hg+2],inactive,–
CCCCC(CC)COC(=O)c1ccc(C(=O)OCC(CC)CCCC)c(C(=O)OCC(CC)CCCC)c1 (stereo not given),inactive,–
C=CCc1ccc2c(c1)OCO2,inactive,–
Clc1ccc(C(c2ccc(Cl)cc2)C(Cl)(Cl)Cl)cc1,inactive,–

SMILES,outcome,AC50
Cc1cccc(N)c1N,inactive,–
CCN(CC)CCO,inactive,–
CNC(=O)Oc1cccc2c1OC(C)(C)C2,inactive,–
CCOc1cccc(C2(N3CCN(c4ccccc4)CC3)CCC(C)CC2)c1 (stereo not given),inactive,–
CC(C)COC(=O)c1ccccc1C(=O)OCC(C)C,inactive,–
CC(C)(C)OOC(C)(C)CCC(C)(C)OOC(C)(C)C,inactive,–
CC(C)(OOC(C)(C)c1ccccc1)c1ccccc1,inactive,–
O=C(N[C@H](c1ccccc1)[C@@H]1CN2CCC1CC2)c1c(Cl)ccc(C(F)(F)F)c1Cl,–,59.7 µM (active)
CN(C)c1ccccc1,inactive,–
CCCCCCCCOC(=O)c1ccc(C(=O)OCCCCCCCC)c(C(=O)OCCCCCCCC)c1,inactive,–
CCNS(=O)(=O)C(F)(F)C(F)(F)C(F)(F)C(F)(F)C(F)(F)C(F)(F)C(F)(F)C(F)(F)F,inactive,–
Cn1cc(-c2ccccc2)c(=O)c(-c2cccc(C(F)(F)F)c2)c1,inactive,–
COC(=O)c1ccccc1N,inactive,–
C[N+](C)(C)CC1CO1 (stereo not given),inactive,–
CC(C)(O)c1cnn2c(-c3ccc(F)c(-c4c(F)cccc4C#N)c3)cnc2n1,inactive,–
CS(=O)(=O)NC(=O)c1cc(Oc2ccc(C(F)(F)F)cc2Cl)ccc1[N+](=O)[O-],inactive,–
c1ccc(C2CO2)cc1 (stereo not given),inactive,–
[O-][Cl+]O,inactive,–
Oc1ccccc1Cl,inactive,–
O=C(Oc1ccc(Br)cc1)N1CCN2CCC1CC2,inactive,–
